From PubChem
DT40 TDP1 no CPT = qHTS for Inhibitors of human tyrosyl-DNA phosphodiesterase 1 (TDP1): qHTS in cells in absence of CPT; DT40 Tdp1-/- hTDP1 cells, no CPT, ATP luminescence, 48 h; Potency, µM (top dose mostly 46.2 µM), without a hit: at the highest dose activity change, negative = growth inhibition, actives largely listed as inhibitors; 420,000 tested, 15% active; AID 686978, 2013; note: potency is the fitted concentration of half-maximal effect; nearly all actives have a fitted effect of over 55% in size
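Camptothecin absent (DMSO only). Human TDP1-complemented DT40 knockout cells, 400 cells/well, 37 °C for minimum 48 hr; ATP measured via CellTiter-Glo, 30 min dark incubation, luminescence.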
ELG1 DNA repair = blocks ELG1-dependent DNA repair in HEK293T cells; HEK293T ELG1-luciferase reporter, luminescence, 16 h; DNA damage induced by 5-fluorouridine; Potency, µM (series often up to 46.1 µM), without a hit: top-dose activity change, negative = inhibition, hits mostly inhibitors; 330,000 tested, 2.3% active; AID 504467; note: potency is the fitted concentration of half-maximal effect; nearly all actives have a fitted effect of over 55% in size
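In this reporter screen, reduction of luminescence relative to DMSO vehicle indicated activity. Compounds and 5-fluorouridine were added together to 2,000 cells per well, incubated for 16 hr at 37 °C, then developed with ONE-Glo.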
TDP1 cell CPT = growth inhibition of DT40 Tdp1-/-;hTDP1 cells with camptothecin (screen for TDP1 inhibitors). 420,000 tested, 12% active. chicken DT40 Tdp1-/-;hTDP1 cells + 20 nM CPT, ATP luminescence, 48 h. AID 686979. Potency, µM (titrated, usually from 46.2 µM), for inactives: at the top dose activity change, negative = growth inhibition, most hits filed as inhibitors; note: potency is the fitted concentration of half-maximal effect; nearly all actives have a fitted effect of over 55% in size
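Chicken DT40 Tdp1-/- cells complemented with human TDP1, 400 cells/well, exposed to compounds plus 20 nM camptothecin for at least 48 h at 37 C; viability read as ATP content by CellTiter-Glo luminescence.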
Giardia killer = kills Giardia lamblia; 340,000 tested, 0.15% active; activity change, % at 7.66 µM, hits read low; Giardia lamblia trophozoite viability; in the data active = activity change below about -80%; inconclusive = between about -30% and that limit;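 note: parasites exposed to compound for two days anaerobically before the ATP read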
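ATP-content bioluminescence gauges trophozoite survival. Cells (100/well) receive compound and incubate anaerobically for 48 hrs at 37 deg C; detection reagent follows for 15-30 min at room temperature.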
TDP1 inh = blocks human tyrosyl-DNA phosphodiesterase 1 | AID 485290 | recombinant TDP1, AlphaScreen DNA substrate cleavage | Q9NUW8 | 350,000 tested, 0.28% active | Potency, µM (top dose mostly 130 µM), for inactives: at the top dose activity change, negative = inhibition, most hits filed as inhibitors; note: potency is the fitted concentration of half-maximal effect; nearly all actives have a fitted effect of over 40% in size
Target sequence (Q9NUW8 whole entry, looked up): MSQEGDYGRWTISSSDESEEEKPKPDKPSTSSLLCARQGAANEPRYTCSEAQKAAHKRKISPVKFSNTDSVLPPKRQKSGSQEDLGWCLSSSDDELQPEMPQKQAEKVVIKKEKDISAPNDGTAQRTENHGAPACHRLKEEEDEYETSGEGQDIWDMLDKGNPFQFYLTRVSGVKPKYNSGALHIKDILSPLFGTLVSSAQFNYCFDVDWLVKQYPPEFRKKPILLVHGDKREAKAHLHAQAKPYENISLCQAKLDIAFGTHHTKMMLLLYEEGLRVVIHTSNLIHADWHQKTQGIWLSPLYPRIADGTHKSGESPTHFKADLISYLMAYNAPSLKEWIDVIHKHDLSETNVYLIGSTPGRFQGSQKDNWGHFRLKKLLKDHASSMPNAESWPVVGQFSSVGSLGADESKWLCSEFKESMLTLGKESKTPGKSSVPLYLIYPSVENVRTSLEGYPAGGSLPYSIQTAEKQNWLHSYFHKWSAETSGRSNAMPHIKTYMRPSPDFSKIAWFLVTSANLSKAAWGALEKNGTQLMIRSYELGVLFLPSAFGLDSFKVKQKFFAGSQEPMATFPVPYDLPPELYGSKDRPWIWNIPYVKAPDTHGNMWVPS
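Enzyme-compound mixtures sat 15 min at room temperature, followed by a 5 min reaction with 15 nM final substrate and 10 min with AlphaScreen beads. Recombinant human Tdp1 was used at 1 nM final.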
IL1B secr inh = inflammasome signaling inhibition, IL-1 beta readout; THP-1 LPS/ATP IL-1B secretion, AlphaLISA, 16 h; active compounds read low; 360,000 tested, 4.7% active; activity change, % at 57.5 µM; in the data active = activity change below about -50%; inconclusive = mostly about -30% to -49%
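THP-1 cells pretreated 1 hr with compounds (up to 57.5 uM final), then stimulated with LPS (250 ng/mL final) plus ATP (1.25 mM final); secreted IL-1B measured by AlphaLISA after 16 hr, decreased signal indicating inhibition.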
The depositor's hits bear a star; i = inactive; u = inconclusive; x = no result given; [ ] = remark or other dose. Sampled rows, rich in hits. Any-hit rate of the full collection: about 19%. Unless noted, calls come from the whole dose curve; as a rule, active = well fitted curve in the direction sought with a large enough effect; inconclusive = small, poorly fitted or top-dose-only effect, or another doubt; inactive = no such curve, though single readings can be large; an effect the other way counts as inactive or inconclusive. % is set by controls: 0 for no effect and ±100 for the full control effect.

SMILES	DT40 TDP1 no CPT	ELG1 DNA repair	TDP1 cell CPT	Giardia killer	TDP1 inh	IL1B secr inh
CCN1CCN(c2ncc(C(=O)Nc3ccccc3C(=O)OC)c3ccccc23)CC1	16.4µM*	-5.4%	23.1µM*	-19.7	3.8%	u
C#CCOCCOCCOCCNc1nc(N2CCN(C(=O)CCCCCCCCCCNC(=O)[C@@H](CCC(=O)O)n3cc(CCCCCN)nn3)CC2)nc(N2CCN(C(=O)CCCCCCCCCCNC(=O)[C@H]([C@@H](C)CC)n3cc(CCCCCN)nn3)CC2)n1	u	-24.5%	-6.2%	-19.3	9.4%	-94.6*
O=c1[nH]nc(CNc2ccc(Cl)cc2Cl)c2ccccc12	u	-3.1%	u	-15.2	4.8%	3.7
CCOC(=O)N1CCN(C(=O)C(NC(=O)c2ccc(CC)cc2)C(C)C)CC1 (stereo not given)	5.8µM*	u	8.2µM*	25.3	8.7%	-18.9
Cn1nc([N+](=O)[O-])nc1Oc1ccccc1N	11.7%	1.1%	-5.6%	-4.7	0.5%	0.0
COC(=O)c1[nH]c2cccc(OC)c2c1NC(=O)CCN1CCC(C)CC1	u	-8.0%	u	7.6	-6.3%	-8.2
Cc1cc(C)c(-n2nnnc2SCC(=O)c2cc3ccccc3o2)c(C)c1	u	u	-8.1%	-5.1	3.9%	-2.2
COc1ccccc1NC1=C(Cl)C(=O)N(c2ccccc2)C1=O	2.8%	5.0%	7.5%	15.8	6.3%	23.0
COc1ccc(N2C(=O)C(Cl)=C(Nc3c(C)n(C)n(-c4ccccc4)c3=O)C2=O)cc1	5.8µM*	9.3%	2.59µM*	-18.6	5.6%	-13.2
O=C1C[C@H]2C=CCc3cccc(c32)CN1Cc1ccc(Br)cc1	11.2µM*	x	u	x	x	x
OC[C@H]1O[C@@H](n2cnc3cncnc32)[C@H](O)[C@@H]1O	0.461µM*	x	0.259µM*	x	9.9%[56.1 µM]	x
O=C(OC[C@H]1O[C@@H](OC(=O)c2cc(O)c(O)c(OC(=O)c3cc(O)c(O)c(O)c3)c2)[C@H](OC(=O)c2cc(O)c(O)c(OC(=O)c3cc(O)c(O)c(O)c3)c2)[C@@H](OC(=O)c2cc(O)c(O)c(OC(=O)c3cc(O)c(O)c(O)c3)c2)[C@@H]1OC(=O)c1cc(O)c(O)c(OC(=O)c2cc(O)c(O)c(O)c2)c1)c1cc(O)c(O)c(OC(=O)c2cc(O)c(O)c(O)c2)c1	4.61µM*	u	4.22µM*	x	x	x
Cc1noc(/C=C/c2nn(C)cc2Cl)c1[N+](=O)[O-]	11.6µM*	u	20.6µM*	-11.6	5.1%	-78.3*
C[C@H](CCC(=O)NCC(=O)O)C1CC[C@H]2C3CC[C@@H]4C[C@H](O)CC[C@]4(C)C3C[C@H](O)[C@]12C (stereo not given in full)	-0.9%	x	-0.1%	x	4.9%	x
CN(c1ccc(OCC(=O)NCc2cccnc2)cc1)S(=O)(=O)c1ccc(Cl)cc1	u	-7.9%	-23.8%	17.8	0.0%	0.0
COc1cc(NC(=O)c2ccccc2OCc2ccccc2)cc(OC)c1OC	16.4µM*	16.4µM*	u	2.0	x	29.9
O=C(NCCCn1cccn1)c1cc(COc2ccc(F)cc2Cl)on1	-8.0%	u	-23.3%	3.1	x	23.4
CCOc1ccccc1NC(=O)c1cc2c(Cl)nc3ccccc3c2s1	-3.4%	x	13.2%	x	5.8%	x
Cc1ncsc1C(=O)N1CCCC(C(=O)c2ccc3ccccc3c2)C1 (stereo not given)	20.6µM*	-28.7%	23.1µM*	-15.4	1.0%	i
CCOc1ccc(OCC)c(NC(=O)CSc2nc3c(c(=O)n(C)c(=O)n3C)n2CC)c1	23.1µM*	u	u	7.9	-4.1%	1.1
Cc1ccc(CNC(=O)C2CCN(c3nn4cc(-c5ccc(F)cc5)nc4s3)CC2)cc1	-7.7%	x	-5.9%	x	6.2%	x
CC1CC(C)CN(S(=O)(=O)c2ccccc2[N+](=O)[O-])C1 (stereo not given)	13µM*	-4.6%	13µM*	-2.3	3.4%	-12.5
Nc1ncnc2c1ncn2C1OC(CO)C(O)C1N (stereo not given)	u	-0.3%	-24.4%	-13.9	4.1%	11.8
C/C(CCN1CCCc2nc(C)c(C)cc21)=N\OC[C@@H](O)[C@@H]1O[C@@H]2OC(C)(C)O[C@@H]2[C@H]1O	x	x	x	x	10.1%[21 µM]	x
CC1CCCC(C)N1C(=O)COC(=O)/C=C/c1ccc(Br)o1 (stereo not given)	-9.8%	-6.1%	-17.3%	-22.7	11.2µM*	12.1
SMILES	DT40 TDP1 no CPT	ELG1 DNA repair	TDP1 cell CPT	Giardia killer	TDP1 inh	IL1B secr inh
O=C(NCc1cccs1)C1CC(c2ccc(Cl)cc2)=NO1 (stereo not given)	11.6µM*	u	13µM*	-3.2	-6.0%	3.8
Cn1c(SCC(=O)Nc2nc3ccccc3s2)ncc(C(=O)Nc2ccc(Cl)cc2)c1=O	-0.5%	x	-8.4%	x	7.8%	x
CCOC(=O)N1CCN(C(=O)C2CCN(S(=O)(=O)N3CCC4(CC3)OCCO4)CC2)CC1	18.6%	13.5%	-1.9%	-6.7	0.8%	24.1
CCOc1ccc(NC(=O)c2sc(-n3nc(C)c(CCC(C)C)c3C)nc2C)cc1	u	x	u	x	1.6%	x
COc1ccc(C)cc1N(C(=O)c1ccco1)C(C(=O)NC1CCCC1)c1ccc(N2CCOCC2)cc1 (stereo not given)	9.2µM*	-8.9%	-12.9%	-5.4	x	-58.5*
CCCCCSc1nnc2c(n1)OC(c1cccn1C)N(C(C)=O)c1ccccc1-2 (stereo not given)	-15.4%	-0.2%	-16.0%	-7.7	7.8%	-74.4*
CCCS(=O)(=O)N1CCC(C(=O)N2CCC(Cc3ccccc3)CC2)CC1	20.6µM*	-14.4%	18.4µM*	u	3.1%	-18.1
CCOC(=O)c1ccccc1NC(=O)c1sc2nc3n(c(=O)c2c1C)CCCCC3	0.0%	x	-9.6%	x	-1.3%	x
Cc1cccc(CNc2ccc(S(=O)(=O)N3CCCCC3)cc2)c1	u	-8.1%	20.6µM*	7.9	-3.3%[56.1 µM]	-22.9
COc1cccc(NC(=O)C2CCCN(S(=O)(=O)c3c(C)nn(C)c3C)C2)c1 (stereo not given)	14.6µM*	x	u	x	4.7%	x
O=C(N/N=C/c1ccccc1OCc1ccccc1Cl)c1cccnc1	23.1µM*	-4.3%	u	5.6	3.6%	48.6
O=C(Nc1ccc(F)cc1)Nc1csc2ccccc12	23.1µM*	3.5%	23.1µM*	-2.1	x	x
CNc1c([N+](=O)[O-])ncn1C	-1.6%	3.3%	11.3%	-2.9	4.2%	7.5
COc1ccc(OC)c(/C=C/C(=O)Oc2ccc(C(C)=O)cc2)c1	-25.3%	-11.4%	-2.9%	7.1	x	-4.8
Cn1c(=O)c2ncn(CC(=O)Nc3cccc(-c4nc5ccccc5s4)c3)c2n(C)c1=O	14.6µM*	u	14.6µM*	4.3	6.8%	38.6
